Screening data from PubChem BioAssay.
Shown are actives, neighbours in structure and some others; about 0.38% of the full set was active somewhere.
Rab7 wt GTP bind: modulators of GTP binding to Rab7, primary screen, biochemical, wildtype, multiplex bead flow cytometry; Rab7 GTPase wild type (dog), Bodipy-FL-GTP binding; GTP binding activity (percent of control), % at 10 µM; GST-Rab7 beads, fluorescent GTP binding; actives lie on both sides; untreated = 100%, excess cold GTP = 0%; AID 758, 2007; actives 0.055% (n = 190,000);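 active = fluorescent GTP binding to Rab7 beads changed by at least 20 points from the 100% baseline, either direction, mostly lower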;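 note: median green fluorescence of bound Bodipy-FL-GTP per Rab7 bead population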
Rac1 mut GTP: GTP binding modulators of activated mutant Rac1, primary screen, biochemical, bead-based flow cytometry, multiplex, fluorescent GTP; GST-Rac1 activated beads; actives lie on both sides; 100% means binding = to untreated wells; percent activity (GTP binding), % at 10 µM; Ras-related C3 botulinum toxin substrate 1 (Homo sapiens), P63000; actives 0.11% (n = 190,000);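 active = GTP binding at least 20 percentage points away from the 100% baseline, in either direction, so actives lie on both sides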
HRas wt GTP: modulators of GTP binding to HRas wildtype, primary screen, biochemical, bead-based flow cytometry, multiplex; GST-Ras wt beads, Bodipy-FL-GTP binding; actives lie on both sides; GTP binding activity, % at 10 µM; GTPase HRas (Homo sapiens), P01112; actives 0.14% (n = 190,000);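 active = GTP binding activity at least 20% away from the 100% baseline, either lowered as inhibitor or raised as activator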
Target sequence (P01112 whole entry, looked up): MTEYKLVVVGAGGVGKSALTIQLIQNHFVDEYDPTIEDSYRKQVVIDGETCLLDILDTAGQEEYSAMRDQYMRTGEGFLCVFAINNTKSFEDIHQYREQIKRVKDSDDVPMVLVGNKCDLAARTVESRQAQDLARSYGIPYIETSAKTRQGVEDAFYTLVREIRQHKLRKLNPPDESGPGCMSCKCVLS
Cdc42 wt: modulators of GTP binding to wildtype Cdc42, primary screen, biochemical, multiplex bead flow cytometry, Bodipy-GTP. actives 0.2% (n = 190,000). percent activity (GTP binding), % at 10 µM. GST-Cdc42 beads; actives lie on both sides. Cell division control protein 42 homolog (Homo sapiens), P60953;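 active = percent activity GTP binding at least 20 points away from the 100% baseline, either down as inhibitor or up as activator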;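 note: median bead fluorescence of bound Bodipy-FL-GTP at 100 nM; below 100% means less GTP binding so inhibitor and above means activator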
Rac1 wt GTP bind: wildtype Rac1 GTP binding modulators, primary screen, biochemical, GST-Rac1 beads, flow cytometry, multiplex | Ras-related C3 botulinum toxin substrate 1 (Homo sapiens), P63000 | actives 0.27% (n = 190,000) | GTP binding activity (% of control), % at 10 µM | AID 757, 2007 | fluorescent GTP binding; actives lie on both sides; 0 = cold GTP competed, 100 = untreated;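 active = GTP binding activity at least 20 points away from the 100% control level, either lower or higher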
Rab2A wt mod: modulators of GTP binding to Rab2A wildtype, primary screen, biochemical, dog, bead-based flow cytometry, multiplex; Ras-related protein Rab-2A (Canis lupus familiaris), P61105; GST-Rab2 wt beads, Bodipy-GTP binding; GTP binding activity, % at 10 µM; actives 0.19% (n = 190,000); AID 760, 2007;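 active = GTP binding activity at least 20 points away from 100%, either lowered or raised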
Of the large screens only hits and unclear results are named; the others gave an inactive call; [ ] = another dose, or the depositor's remark.

COc1ccc(S(=O)(=O)N2CCCC(C(=O)NCCC(C)C)C2)cc1 (centres undefined)	none
CN(/N=C/c1cccnc1)C1=NS(=O)(=O)c2ccccc21	HRas wt GTP 68, Cdc42 wt 78, Rac1 wt GTP bind 69, Rab2A wt mod 70
COc1ccc(/C=N/NC(=S)Nc2cc(S(=O)(=O)N3CCOCC3)ccc2N2CCOCC2)cc1O	Rac1 wt GTP bind 136[activator]
O=c1[nH]c(=O)c2nnc(N/N=C\c3ccc(O)cc3)nc2[nH]1	Rac1 mut GTP 74, HRas wt GTP 63, Cdc42 wt 60, Rac1 wt GTP bind 54, Rab2A wt mod 59
COc1cccc(NC(=O)CSc2nc3c([nH]c4ccccc43)c(=O)n2C)c1	Rac1 wt GTP bind 123[activator]
COc1cc(NC2c3ccccc3C(=O)N2c2ccc(C)cn2)cc(OC)c1OC (centres undefined)	none
CN(NC(=O)CN1C(=O)c2ccccc2C1=O)C1=NS(=O)(=O)c2ccccc21	none
CN(/N=C/C=C/c1ccccc1)C1=NS(=O)(=O)c2ccccc21	HRas wt GTP 68, Cdc42 wt 74, Rac1 wt GTP bind 65, Rab2A wt mod 72
O=C(CCCCCNc1nc(=S)[nH]c2ccccc12)NCCc1ccc(Cl)cc1	none
Cn1c(N)c(C(=O)COC(=O)[C@@H]2CCCN2S(=O)(=O)c2ccc(Cl)cc2)c(=O)n(C)c1=O	none
Cc1nc(-c2ccccc2)sc1C(=O)NN	Cdc42 wt 125[activator], Rac1 wt GTP bind 128[activator], Rab2A wt mod 120[activator]
COC(=O)C1=NN(C(=O)c2cccc(Br)c2)C(O)(c2ccc(Cl)cc2)C1 (centres undefined)	Rac1 mut GTP 79, Cdc42 wt 78
